Compounds with a hit are over-represented: about 7.9% of the library has one in this group of screens.
MARV entry inh = Marburg virus entry inhibition; 300,000 tested, 1.8% active; AID 540276; Marburg virus pseudotyped entry inhibition, cell reporter; Potency, µM (doses to about 37.8 µM), for inactives: at the top dose activity change, negative = inhibition, actives largely listed as inhibitors; calls by dose curve; tested in HEK293 cells; note: potency is the fitted concentration of half-maximal effect
HCV inh = inhibitors of hepatitis C virus infection. Huh7.5.1 HCVcc-Cre infection, luciferase reporter, 44 h. 340,000 tested, 3.4% active. Potency, µM (top dose mostly 41.8 µM), for the others: top-dose activity change, negative = inhibition, hits mostly inhibitors. AID 651820; active = well fitted inhibition curve with a large enough effect; inconclusive = small, poorly fitted or top-dose-only effect, or another doubt; inactive = no such curve, though single readings can be large or run the other way; note: potency is the fitted concentration of half-maximal effect
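Reporter virus HCVcc-Cre (~0.5 moi) infects cells exposed to compound; seeding density 1,000 cells/well with 4 h settling beforehand. Luminescence, 15 sec read, taken 44 h post-infection following a 15 min RT substrate incubation.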
LASV entry inh = inhibitors of Lassa virus binding or cell entry; Lassa virus pseudotype entry inhibition, cell reporter; Potency, µM (top dose mostly 37.9 µM), for the others: top-dose activity change, negative = inhibition, hits mostly inhibitors; 300,000 tested, 1.2% active; calls by dose curve; tested in HEK293 cells; note: potency is the fitted concentration of half-maximal effect; nearly all actives have a fitted effect of over 50% in size
HCMV inh = blocks human cytomegalovirus replication; HFF cells, HCMV-luciferase reporter, 72 h; stronger effect = lower value; activity change, negative = inhibition, % at 57.5 µM; 410,000 tested, 4.5% active; AID 1259415; in the data active = activity change below about -60%; inconclusive = no clear call, values can overlap the other calls; inactive = above about -39%
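Two-dose cell screen: HFF monolayers treated with compounds and infected with luciferase-expressing HCMV at 1 PFU/cell, 72 h at 37C, then lysed for luciferase measurement.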
FMDV inh = antivirals against foot and mouth disease virus; FMDV antiviral cell-based qHTS; Potency, µM (top dose mostly 57.9 µM), for inactives: at the highest dose activity change, negative = inhibition, usual class: inhibitors; 410,000 tested, 1.2% active; AID 1159524; calls by dose curve; tested in HEK293T cells; note: read-out not given here; potency is the fitted concentration of half-maximal effect; nearly all actives have a fitted effect of over 45% in size
* = called active by the depositor; ? = inconclusive; · = no result shown; [ ] = another dose, or the depositor's remark. % is set by controls: 0 for no effect and ±100 for the full control effect.

SMILES	MARV entry inh	HCV inh	LASV entry inh	HCMV inh	FMDV inh
Cc1ccccc1OCC(=O)N1N=C(C(F)(F)F)CC1(O)C(C)(C)C (centres undefined)	10.2%	-4.5%	-0.4%	1.7	-20.9%
CC(C)[C@@H](OCc1ccccc1)[C@H](C)C=NOC[C@@H](O)[C@H]1O[C@@H]2OC(C)(C)O[C@H]2[C@@H]1O	-4.6%[14.2 µM]	·	0.0%[14.3 µM]	·	·
N#Cc1cnn(-c2ccccc2)c1N	11.5%	?	?	-30.2	·
Cc1ccc(-c2nn3c(=O)cc(CN4CCN(C(=O)Nc5cc(Cl)ccc5C)CC4)nc3s2)cc1	·	·	8.0%[46.1 µM]	0.8	0.8%
CCOC(=O)c1c(C)oc2ncnc(Nc3cc(C)cc(C)c3)c12	·	·	12.3%[46.1 µM]	-6.6	-12.0%
CCOc1ccc(NC(=O)CN2CCCC2c2cccs2)cc1S(=O)(=O)N1CCCC1 (centres undefined)	·	11.2µM*	·	-91.7*	7.3%
CC(C)OC(=O)c1ccccc1C(=O)c1ccc(N)c([N+](=O)[O-])c1	-6.0%[46.1 µM]	-8.2%	5.2%[46.1 µM]	2.7	0.7%
COc1ccc(NC(=O)c2sc3nc4n(c(=O)c3c2C)CCC4)cc1Cl	·	·	1.5%[46.1 µM]	4.9	10.2%
O=c1cc(-c2cccc(F)c2)[nH]c2ccccc12	?	3.9%[8.37 µM]	?	-76.8*	-9.1%
CCOC(=O)c1cc(S(=O)(=O)NCc2ccc(OC)cc2)[nH]n1	·	·	5.0%[46.1 µM]	58.7	8.7%
COc1ccccc1OCC(=O)OCC(=O)NCCN1C(=O)CSC1=O	?	20.7%	3.6%	-3.6	22.8%
COc1ccc(C(=O)Nc2ccccc2-c2nnn(CC(=O)Nc3ccc4c(c3)OCCO4)n2)cc1	-5.5%	0.4%	22.0%	-62.9*	0.0%
Cc1cccc(N2CCN(C(=O)Cn3c(C)c4cnn(-c5ccccc5)c(=O)c4c3C)CC2)c1C	-11.8%[46.1 µM]	·	?	-81.3*	28.2µM*
O=C(/C=C/Nc1ccccc1F)c1cccs1	6.31µM*	8.6%	1.41µM*	74.1	12.6µM*
COc1ccc(S(=O)(=O)NCCc2cn3ccsc3n2)cc1OC	·	·	9.0%[46.1 µM]	-6.3	34.6%
COc1ccc(-c2cc(=O)c3ccccc3[nH]2)cc1	-7.7%	4.5%[8.37 µM]	6.2%	17.1	21.6%
CCOc1cc(CNC(=O)c2ccccc2NC(=O)c2nsc3ccccc23)ccc1OC	·	·	0.0%[46.1 µM]	-81.6*	-19.5%
CCCNC(=O)c1cc2nc(-c3ccc(Br)cc3)cc(C(F)(F)F)n2n1	3.8%[46.1 µM]	·	2.1%[46.1 µM]	-12.8	-20.1%
Cc1c(/C=C/C(=O)c2ccc(C(C)C)cc2)cnn1C	14.1%[46.1 µM]	31.6µM*	?	-87.1*	-1.2%
COc1ccccc1C(=O)NC(=S)/C=C1/N(C)c2ccccc2C1(C)C	14.1µM*	?	?	-91.9*	?
CCOc1ccc2oc(C(=O)NC3CCN(Cc4ccccc4)CC3)c(C)c2c1	?	?	11.2µM*	?	?
CCCCN(C)CCCNC(=O)C1CCN(c2nc3ccc(CC)cc3s2)CC1	?	·	?	-107.9*	5.5%
CCOC(=O)C1=C(NC(=S)NC(=O)c2ccccc2)c2ccccc2CC12CCCC2	3.66µM*	?	2.59µM*	-98.6*	?
CN(CCC#N)c1ccc(/C=C(\C#N)c2ccccn2)cc1	8.2µM*	?	2.24µM*	-17.9	-73.8%
Clc1ccc2nc3ccccn3c2c1	-3.0%	10µM*	22.2%	7.7	24.1%
SMILES	MARV entry inh	HCV inh	LASV entry inh	HCMV inh	FMDV inh
CCCCCCc1cc2cc(C(=O)Nc3ccc(OC)cc3)c(=O)oc2cc1O	?	?	-0.6%	-61.1*	?
CN(C(=O)CSc1nnc(-c2ccc([N+](=O)[O-])cc2)o1)c1ccccc1	0.4%[46.1 µM]	·	2.1%[46.1 µM]	1.1	-5.3%
CSc1cccc(NC(=S)N(CCN(C)C)C(C)c2ccccn2)c1 (centres undefined)	10µM*	?	?	-38.3	-1.7%
Cn1cccc1C(=O)OCC(=O)N1CCc2ccccc21	·	3.5%	·	17.5	68.6%
Cc1cc(OCC(=O)N2CCC(c3nc4ccccc4s3)CC2)ccc1Cl	5.4%[46.1 µM]	·	9.2%[46.1 µM]	-25.4	?
CCc1nnc2c(Nc3cccc(F)c3)nc3ccc(C(=O)c4ccccc4)cc3n12	?	·	?	-5.3	-4.9%
Cc1cccc2sc(NNC(=O)c3ccc(S(=O)(=O)N4CC(C)CC(C)C4)cc3)nc12 (centres undefined)	?	?	?	-99.4*	?

Compound activity from PubChem.
